# Measured values reported in PubChem BioAssay AID624331 (National Center for Advancing Translational Sciences (NCATS), 2012).
# Records with an inconclusive call do not appear. A call without a number means that no potency is given here. The source made the active and inactive calls. The call rests on the fitted dose curve; in most records, active means well fitted activation curve with a large enough effect; inconclusive means small, poorly fitted or top-dose-only effect; inactive means no such curve, though single readings can be large or run the other way.
# Test: qHTS assay for re-activators of p53 using a Luc reporter: Hit Validation with no p53 Expressed
# Details: p53-null cells, luciferase reporter counter-screen; series mostly up to 46.1 µM
# Method in brief: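 Without p53 expression, cells (1000/well, Opti-MEM + 10% FBS) were exposed 24 h at 37 deg C to compounds in a 1:5 series from 10 mM stock (top 46.1 µM in well). Luminescent signal read 10 min after Amplite addition; actives flag unspecific activation.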
# Potency means the concentration at half of the fitted maximal effect.
row,Compound,Potency
1,O=C(Nc1ccc(-c2nc3cc(Cl)ccc3c(=O)o2)cc1)c1ccco1,inactive
2,CC(C)(C)c1nnc(SCC(=O)c2ccccc2)n(N)c1=O,inactive
3,Cc1ccc(C(=O)CC(Nc2ccc(F)cc2)c2ccccc2)cc1 (stereo not drawn),inactive
4,O=C(CCN1C(=O)NC2(CCCC2)C1=O)Nc1ccc(-c2nc3ccccc3s2)cc1,2310 nM (active)
5,Cc1cc(C)n2cc(CSc3nc4ccccc4s3)nc2n1,inactive
6,Cc1ccc(C(=O)c2cc([N+](=O)[O-])ccc2N2CCCCC2)cc1C,inactive
7,COc1ccc(-c2cc(C(F)(F)F)nc(-n3ccnc3C)n2)cc1,inactive
8,CN(CC(=O)Nc1ccc(Cl)c(Cl)c1)C(=O)C1CCCC1,inactive
9,CC(C)(C)CC(=O)O/N=C(\N)c1ccccn1,164 nM (active)
10,COc1cc(NC(=O)CN2CCCCC2)c(C)cc1[N+](=O)[O-],inactive
11,O=c1oc2ccccc2nc1/C=C(O)/C=C/c1ccc(F)cc1,inactive
12,Cc1cc(C(=O)NC2CCCCC2)c(C)n1-c1ccc(F)cc1,inactive
13,CCOC(=O)c1csc(Nc2nc3ccc(F)cc3s2)n1,inactive
14,Nc1nonc1-n1nnc(C(=O)N/N=C/c2ccc(Br)cc2)c1CSC1=NCCS1,inactive
15,C=C[C@@H]1c2cc(C)ccc2N(S(=O)(=O)c2ccc(C)cc2)[C@H](c2ccccc2C(F)(F)F)C1(C#N)C#N,inactive
16,CC(C)/C=C1\CC/C(=C\c2ccc(N(C)C)cc2)C1=O,inactive
17,CCc1ccc2[nH]c(=O)c(CN(CCN3CCCC3)C(=O)NC3CCCCC3)cc2c1,inactive
18,Cc1ccc2c(c1)CCCN2C(=O)Nc1ccc2c(c1)OCO2,inactive
